Where “and” joins values, the source holds several entries; their conditions need not be identical. Equal values may be shown once. Results filed as inconclusive are left out. Calls of active or inactive are those of the source. Rule for the calls: active = hit-call score of the fitted dose curve at least 0.9, where 1 is the maximum; inconclusive = response in the unintended direction; inactive = score below 0.9.

By AC50 is commonly meant the midpoint of the concentration-response curve, whichever way the signal moves.

Assay [1] addresses human Peripheral-type Benzodiazepine Receptor (PBR), TSPO (gene 706) (UniProt P30536). Briefly: NVS_MP_hPBR: NovaScreen (NVS) Membrane Protein Assay for human Peripheral-type Benzodiazepine Receptor (PBR) (AID 2283331).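 Note: hits reduce radioligand binding relative to DMSO baseline.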 The essentials: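 Cell-free binding to human colonic membrane preparations measured by filter-based scintillation counting after 1 h. Compounds first run at 25 uM in duplicate, then concentration series for actives; signal loss against DMSO baseline.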

The target of assay [2] is human Androgen Receptor (AR), AR (gene 367) (UniProt P10275). The experiment in a line: NVS_NR_hAR: NovaScreen (NVS) Nuclear Receptor Binding Assay for human Androgen Receptor (AR) (AID 2283332). The essentials:
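Radioligand competitive binding, scintillation read-out, in cell-free extract from LnCAP, measured 20 h after dosing. Screened first in duplicate at 25 uM, then concentration series for actives; activity fitted against DMSO.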

Assay [3] addresses Estrogen receptor (Homo sapiens) (UniProt P03372). The experiment in a line: OT_ER_ERaERa_0480: Odyssey Thera (OT) 8-hour HEK293T Protein-Complementation Assay for Estrogen Receptor-alpha/-alpha Homodimer (AID 2283351).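 Note: rise in fluorescence from reassembled reporter fragments on ERα LBD homodimer in nucleus or whole cell.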 The essentials:
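Read-out: fluorescence intensity rise relative to DMSO, nuclear for agonists, nuclear plus cytoplasmic for antagonists. Construct is the ERα LBD (aa 310-547) homodimer fragment-complementation pair, stably expressed in HEK293T; exposure 8 h.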

Assay [4] addresses T1, Estrogen receptor (Homo sapiens) + Estrogen receptor beta (Homo sapiens) (UniProt P03372+Q92731). Briefly: OT_ER_ERaERb_0480: Odyssey Thera (OT) 8-hour HEK293T Protein-Complementation Assay for Estrogen Receptor-alpha/-beta Heterodimer (AID 2283352). The method in brief:
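Fluorescence increase from reconstituted reporter fragments, quantified by laser scanning cytometer, reflects ER-alpha/ER-beta heterodimer formation in human HEK293T cells. Exposure 8 h; positive-direction fitting against DMSO vehicle.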

The target in assay [5] is Androgen Receptor/SRC-1 Co-activator, AR (gene 367) (UniProt P10275). The experiment in a line: OT_AR_ARSRC1_0960: Odyssey Thera (OT) 16-hour HEK293T Protein-Complementation Assay for Androgen Receptor/SRC-1 Co-activator (AID 2283353).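 Note: actives raise the signal above DMSO so potency reflects increased AR and SRC-1 complex.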 The method in brief:
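Readout: 488 nm nuclear-to-cytoplasmic fluorescence ratio from imaging of at least 400 cells per image, 16 h post-dose. Reporter is Venus YFP complementation between AR and SRC-1 fusions, stably expressed in HEK293T; activity scored upward relative to DMSO.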

The target is the same in assay [6]. The experiment in a line: OT_AR_ARSRC1_0480: Odyssey Thera (OT) 8-hour HEK293T Protein-Complementation Assay for Androgen Receptor/SRC-1 Co-activator (AID 2283354).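 Note: hits raise the complementation signal above DMSO so AC50 marks enhancers.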 The method in brief:
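Reconstituted split-Venus YFP signal from AR–SRC-1 interaction, read by imaging 8 h post-dose in stable HEK293T lines. The 488 nm nucleus-to-cytoplasm ratio (≥400 cells/image) was fitted upward against DMSO.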

The target of assay [7] is rat Mineralocorticoid Receptor (MR), Nr3c2 (gene 25672) (UniProt P22199). The experiment in a line: NVS_NR_rMR: NovaScreen (NVS) Nuclear Receptor Binding Assay for rat Mineralocorticoid Receptor (MR) (AID 2283355). The essentials: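 Primary HTS ran in duplicate at a single 25 uM concentration, with concentration-series follow-up for actives. Receptor source: adrenalectomized rat brain supernatant, cell-free. Radioligand displacement read by scintillation at 24 h, relative to DMSO baseline.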

In assay [8] the target is T1, Estrogen receptor (Homo sapiens) + Estrogen receptor beta (Homo sapiens). Briefly: OT_ER_ERaERb_1440: Odyssey Thera (OT) 24-hour HEK293T Protein-Complementation Assay for Estrogen Receptor-alpha/-beta Homodimer (AID 2283356).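 Note: heteromer of ER alpha and ER beta binding domains; hits raise reporter fluorescence and both agonists and antagonists give an increase.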 The essentials:
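Fragment complementation between ER alpha (310-547) and ER beta (263-489) ligand-binding domains in HEK293T cells; signal read 24 h post-dosing by laser scanning cytometer. Gain of fluorescence relative to DMSO fitted.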

For assay [9], the target named is rat Thyrotropin Releasing Hormone Receptor (TRH), Trhr (gene 25570) (UniProt Q01717). Briefly: NVS_GPCR_rTRH: NovaScreen (NVS) G Protein-Coupled Receptor Assay for rat Thyrotropin Releasing Hormone Receptor (TRH) (AID 2283329).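 Note: hit means lower bound tracer signal versus DMSO baseline.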 The essentials:
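Competitive radioligand binding on rat forebrain membrane preparations, with filtration and scintillation readout after 4 h. Primary testing in duplicate at 25 uM; actives confirmed in concentration-response. DMSO defined baseline.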

Assay [10] deals with rat Peripheral-type Benzodiazepine Receptor (PBR), Tspo (gene 24230) (UniProt P16257). The experiment in a line: NVS_MP_rPBR: NovaScreen (NVS) Membrane Protein Assay for rat Peripheral-type Benzodiazepine Receptor (PBR) (AID 2283335). The method in brief: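 Single-concentration duplicate screening at 25 uM preceded concentration-series retesting of actives. Binding of a specific radioligand to rat kidney membrane PBR was read by filtration radiodetection after 1 h, with plate-wise positive and negative controls.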

The next assay deals with NCBI gene 100848466. The experiment in a line: NVS_NR_bPR: NovaScreen (NVS) Nuclear Receptor Binding Assay for bovine Progextron Receptor (PR) (AID 2283343).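 Note: actives lower bound radioligand signal below DMSO meaning displacement of the label.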 The essentials: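 Competitive radioligand binding with membranes from bovine uterus, scintillation read-out at 18 h post-dose. Compounds first tested in duplicate at 25 uM, then actives in concentration series; loss-of-signal relative to DMSO.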

A short description of assay [11]: NVS_IC_rCaBTZCHL: NovaScreen (NVS) Ion Channel Assay for Calcium Channel, Type L, Benzothiazepine Site (CaBTZCHL) (AID 2283337). The method in brief: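 Rat cortical membrane preparation, cell-free. Radioligand displaced by test chemical; 1.5 h incubation; filtration, scintillation count. DMSO = negative control/baseline. Primary: duplicate, 25 uM; secondary: concentration series.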

The target of assay [12] is bovine Gamma-Aminobutyric Acid Type A Receptor Agonist (GABAR Agonist), GABRA1 (gene 780973) (UniProt P08219). Briefly: NVS_LGIC_bGABAR_Agonist: NovaScreen (NVS) Ligand-Gated Ion Channel Assay for bovine Gamma-Aminobutyric Acid Type A Receptor Agonist (GABAR Agonist) (AID 2283338). The essentials: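 Radioligand binding to bovine cerebellar membranes in agonist format, read by filter-based scintillation counting after 1 h. Primary screen in duplicate at 25 uM, with actives followed in concentration series. Gain of signal versus DMSO.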

The target in assay [13] is rat Glutamate, MK-801 Agonist Site (GluNMDA_MK801), Grin1 (gene 24408) (UniProt P35439). Briefly: NVS_LGIC_rGluNMDA_MK801_Agonist: NovaScreen (NVS) Ligand-Gated Ion Channel Assay for rat Glutamate, MK-801 Agonist Site (GluNMDA_MK801) (AID 2283340). The essentials:
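Rat forebrain membrane preparation; MK-801-site radioligand binding read by filtration and scintillation after 1.5 h. Single-point 25 uM duplicate screen, followed by singleton concentration series to 50 uM max; DMSO baseline.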

The test system of assay [14] is guinea pig Histamine Receptor (H2), gene 100729734. The experiment in a line: NVS_GPCR_gH2: NovaScreen (NVS) G Protein-Coupled Receptor Assay for guinea pig Histamine Receptor (H2) (AID 2283342). The essentials:
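Guinea pig striatal membrane preparation with specific radioligand; bound counts measured by filtration and scintillation 1 h post-dosing, DMSO as baseline. Chemicals passing a 25 uM duplicate screen were titrated to a 50 uM maximum.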

The target of assay [15] is Estrogen receptor beta (Homo sapiens) (UniProt Q92731). Briefly: OT_ER_ERbERb_0480: Odyssey Thera (OT) 8-hour HEK293T Protein-Complementation Assay for Estrogen Receptor-beta/-beta Homodimer (AID 2283357).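 Note: active means signal gain over DMSO baseline.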 The method in brief: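 ER-beta LBD homodimer PCA stably expressed in HEK293T; 8 h compound exposure, then formaldehyde fixation and Draq5 staining. Gain in nuclear/cytoplasmic fluorescence intensity versus DMSO vehicle, read on laser scanning cytometer.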

Assay [16] addresses bovine Estrogen Receptor (ER), ESR1 (gene 407238) (UniProt P49884). The experiment in a line: NVS_NR_bER: NovaScreen (NVS) Nuclear Receptor Binding Assay for bovine Estrogen Receptor (ER) (AID 2283345).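 Note: actives lower the bound radioligand count which means they displace the ER ligand.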 The essentials:
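Displacement of a radioligand from estrogen receptor in bovine uterine membrane preparations; scintillation signal taken at 18 hours, DMSO as baseline. Single-concentration duplicates (25 uM) preceded concentration-response follow-up of actives.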

Assay [17] addresses Retinoic acid receptor alpha (Homo sapiens) (UniProt P10276). The experiment in a line: NVS_NR_hRAR_Antagonist: NovaScreen (NVS) Nuclear Receptor Binding Assay for human Retinoic Acid Alpha Receptor Antagonism (RAR) (AID 2283358). The essentials:
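RARalpha antagonism was read by TR-FRET as loss of binding signal versus DMSO, 2 h after chemical addition, in a biochemical format. Single-concentration duplicates (25 uM) were run first, and actives were retested in concentration series.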

Sequence of bovine Estrogen Receptor (ER), ESR1 (gene 407238) (P49884 whole entry, looked up): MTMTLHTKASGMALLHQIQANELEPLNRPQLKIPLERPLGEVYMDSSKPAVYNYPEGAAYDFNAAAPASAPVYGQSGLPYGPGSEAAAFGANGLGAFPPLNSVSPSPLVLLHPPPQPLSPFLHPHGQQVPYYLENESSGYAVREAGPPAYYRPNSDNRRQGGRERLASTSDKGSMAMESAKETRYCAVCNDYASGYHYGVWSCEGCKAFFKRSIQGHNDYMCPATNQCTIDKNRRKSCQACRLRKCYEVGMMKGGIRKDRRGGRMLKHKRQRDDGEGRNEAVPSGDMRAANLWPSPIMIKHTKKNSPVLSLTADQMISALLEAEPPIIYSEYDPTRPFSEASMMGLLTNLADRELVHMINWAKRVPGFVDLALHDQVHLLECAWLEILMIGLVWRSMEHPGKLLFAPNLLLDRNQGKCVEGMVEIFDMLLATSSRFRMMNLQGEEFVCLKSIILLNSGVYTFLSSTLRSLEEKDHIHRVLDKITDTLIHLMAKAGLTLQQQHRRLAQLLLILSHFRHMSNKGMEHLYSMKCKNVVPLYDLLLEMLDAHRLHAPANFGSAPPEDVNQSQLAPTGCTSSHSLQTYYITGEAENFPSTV
Sequence of rat Peripheral-type Benzodiazepine Receptor (PBR), Tspo (gene 24230) (P16257 whole entry, looked up): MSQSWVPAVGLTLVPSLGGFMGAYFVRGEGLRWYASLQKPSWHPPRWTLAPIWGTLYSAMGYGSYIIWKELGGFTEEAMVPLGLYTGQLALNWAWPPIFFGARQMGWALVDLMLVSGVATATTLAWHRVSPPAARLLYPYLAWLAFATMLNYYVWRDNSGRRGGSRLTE
T1 sequence (P03372 whole entry, looked up, the tested form may be a part): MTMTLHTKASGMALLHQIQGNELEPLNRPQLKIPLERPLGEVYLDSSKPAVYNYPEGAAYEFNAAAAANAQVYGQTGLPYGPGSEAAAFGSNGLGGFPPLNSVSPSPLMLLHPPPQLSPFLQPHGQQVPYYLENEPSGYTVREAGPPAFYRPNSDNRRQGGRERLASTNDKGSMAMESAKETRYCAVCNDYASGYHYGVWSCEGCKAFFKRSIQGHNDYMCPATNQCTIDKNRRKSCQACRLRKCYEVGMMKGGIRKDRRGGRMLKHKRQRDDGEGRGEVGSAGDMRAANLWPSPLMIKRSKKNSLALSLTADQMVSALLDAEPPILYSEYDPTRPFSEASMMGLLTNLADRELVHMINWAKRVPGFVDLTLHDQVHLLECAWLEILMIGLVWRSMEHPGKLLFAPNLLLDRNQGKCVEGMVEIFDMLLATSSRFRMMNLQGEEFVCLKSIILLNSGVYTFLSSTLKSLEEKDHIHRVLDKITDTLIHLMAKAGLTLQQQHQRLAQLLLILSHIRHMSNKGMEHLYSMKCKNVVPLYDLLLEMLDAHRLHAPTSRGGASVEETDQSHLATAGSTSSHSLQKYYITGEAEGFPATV
T1 sequence (Q92731 whole entry, looked up, the tested form may be a part): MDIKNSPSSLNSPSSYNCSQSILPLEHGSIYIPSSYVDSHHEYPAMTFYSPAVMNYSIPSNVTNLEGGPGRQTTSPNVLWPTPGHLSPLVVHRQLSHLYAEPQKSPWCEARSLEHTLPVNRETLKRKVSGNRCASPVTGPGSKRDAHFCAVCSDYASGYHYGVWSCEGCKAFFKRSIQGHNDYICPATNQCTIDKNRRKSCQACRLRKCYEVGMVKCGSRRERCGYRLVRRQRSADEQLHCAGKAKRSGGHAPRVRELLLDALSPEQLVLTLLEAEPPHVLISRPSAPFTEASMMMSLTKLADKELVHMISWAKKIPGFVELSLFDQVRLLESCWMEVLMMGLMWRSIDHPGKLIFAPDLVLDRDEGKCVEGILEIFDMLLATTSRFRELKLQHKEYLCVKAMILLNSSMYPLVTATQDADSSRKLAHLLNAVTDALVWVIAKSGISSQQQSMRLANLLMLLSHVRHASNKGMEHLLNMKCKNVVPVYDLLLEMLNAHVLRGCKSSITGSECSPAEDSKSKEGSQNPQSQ
Sequence of Estrogen receptor (Homo sapiens) (P03372 whole entry, looked up, the tested form may be a part): as the sequence (P03372 whole entry, looked up, the tested form may be a part) above
Sequence of rat Thyrotropin Releasing Hormone Receptor (TRH), Trhr (gene 25570) (Q01717 whole entry, looked up): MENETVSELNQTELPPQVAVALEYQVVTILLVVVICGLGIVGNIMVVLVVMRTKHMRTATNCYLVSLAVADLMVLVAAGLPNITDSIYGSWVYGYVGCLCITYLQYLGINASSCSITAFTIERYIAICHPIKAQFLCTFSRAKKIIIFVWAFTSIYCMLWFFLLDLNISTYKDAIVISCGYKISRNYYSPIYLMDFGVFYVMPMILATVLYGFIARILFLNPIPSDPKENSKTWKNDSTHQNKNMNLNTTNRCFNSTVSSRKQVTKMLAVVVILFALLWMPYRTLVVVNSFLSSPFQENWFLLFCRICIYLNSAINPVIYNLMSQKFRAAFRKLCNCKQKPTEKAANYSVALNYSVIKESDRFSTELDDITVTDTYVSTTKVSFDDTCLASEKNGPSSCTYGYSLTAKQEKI
Sequence of Androgen Receptor/SRC-1 Co-activator, AR (gene 367) (P10275 whole entry, looked up, the tested form may be a part): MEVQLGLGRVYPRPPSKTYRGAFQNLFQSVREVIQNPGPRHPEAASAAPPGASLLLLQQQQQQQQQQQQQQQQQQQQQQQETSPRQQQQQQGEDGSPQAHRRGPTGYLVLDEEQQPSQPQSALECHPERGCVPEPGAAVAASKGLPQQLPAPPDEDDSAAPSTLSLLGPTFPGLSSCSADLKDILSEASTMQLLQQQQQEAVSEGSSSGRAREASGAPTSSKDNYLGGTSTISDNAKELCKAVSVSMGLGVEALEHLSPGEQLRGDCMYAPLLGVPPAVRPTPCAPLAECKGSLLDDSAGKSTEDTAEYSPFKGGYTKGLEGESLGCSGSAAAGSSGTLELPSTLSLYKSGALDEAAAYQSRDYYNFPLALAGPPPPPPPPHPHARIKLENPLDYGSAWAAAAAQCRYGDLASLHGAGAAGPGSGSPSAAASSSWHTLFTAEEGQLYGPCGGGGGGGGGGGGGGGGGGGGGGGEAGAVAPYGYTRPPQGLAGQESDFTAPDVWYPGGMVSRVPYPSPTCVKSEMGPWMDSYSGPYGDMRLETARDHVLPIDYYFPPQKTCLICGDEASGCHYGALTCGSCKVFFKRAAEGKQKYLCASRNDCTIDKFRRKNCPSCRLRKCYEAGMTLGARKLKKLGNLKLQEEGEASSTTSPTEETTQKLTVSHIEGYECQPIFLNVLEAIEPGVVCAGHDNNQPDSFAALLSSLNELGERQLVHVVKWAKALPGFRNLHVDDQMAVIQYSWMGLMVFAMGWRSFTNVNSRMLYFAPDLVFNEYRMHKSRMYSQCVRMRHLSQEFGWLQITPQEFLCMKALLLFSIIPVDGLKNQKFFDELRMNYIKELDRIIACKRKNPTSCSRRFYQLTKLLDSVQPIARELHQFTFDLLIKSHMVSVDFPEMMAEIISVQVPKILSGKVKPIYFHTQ
Sequence of human Peripheral-type Benzodiazepine Receptor (PBR), TSPO (gene 706) (P30536 whole entry, looked up): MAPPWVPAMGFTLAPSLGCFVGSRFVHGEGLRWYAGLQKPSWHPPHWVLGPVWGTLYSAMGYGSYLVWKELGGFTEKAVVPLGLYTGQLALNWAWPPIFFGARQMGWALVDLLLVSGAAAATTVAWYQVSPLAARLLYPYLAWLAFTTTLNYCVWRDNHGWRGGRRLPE
Sequence of Estrogen receptor beta (Homo sapiens) (Q92731 whole entry, looked up, the tested form may be a part): as the sequence (Q92731 whole entry, looked up, the tested form may be a part) above
Sequence of Retinoic acid receptor alpha (Homo sapiens) (P10276 whole entry, looked up): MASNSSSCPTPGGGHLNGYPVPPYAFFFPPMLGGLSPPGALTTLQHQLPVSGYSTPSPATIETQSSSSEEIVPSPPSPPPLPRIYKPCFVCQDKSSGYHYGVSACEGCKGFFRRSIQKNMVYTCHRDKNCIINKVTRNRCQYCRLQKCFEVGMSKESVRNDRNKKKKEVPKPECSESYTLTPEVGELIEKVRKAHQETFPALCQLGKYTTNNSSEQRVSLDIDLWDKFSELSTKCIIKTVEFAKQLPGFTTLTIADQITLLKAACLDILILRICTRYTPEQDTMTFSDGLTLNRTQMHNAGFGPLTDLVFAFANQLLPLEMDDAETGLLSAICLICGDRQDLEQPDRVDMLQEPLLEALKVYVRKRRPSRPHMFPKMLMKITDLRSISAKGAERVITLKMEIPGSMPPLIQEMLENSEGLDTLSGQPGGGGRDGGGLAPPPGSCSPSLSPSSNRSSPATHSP

In the case of `CN(Cc1cnc2nc(N)nc(N)c2n1)c1ccc(C(=O)N[C@@H](CCC(=O)O)C(=O)O)cc1`, the result in assay [1], in assay [2], in [3], in [4], in assay [5] and in [6] was inactive. Moreover, the compound was classed as inactive in assay [7] and in [8].

On to `NCCN`, for which the compound was classed as inactive in [9] and in [3].

Regarding `CS(=O)(=O)c1ccc([C@@H](CC2CCCC2)C(=O)Nc2cnccn2)cc1Cl`, the result in assay [9] was inactive.

`Clc1ccc(Nc2nnc(Cc3ccncc3)c3ccccc23)cc1`: the AC50 in [1] was 1.95 µM (active).

Consider `CCCCCc1ccc(O)cc1`, for which the AC50 in [1] is 25 µM (active). The compound was called inactive in assay [10].

Take `CCCCCCCCCCCCOS(=O)(=O)O`: the AC50 in the assay on NCBI gene 100848466 is 25.5 µM (active).

Turning to `CN(C)c1ccc(C(=C2C=CC(=[N+](C)C)C=C2)c2ccccc2)cc1`, the AC50 is 1.29 µM (active) and 1.63 µM (active) in assay [1]; 8.3 µM (active) in [10].

`CN(C)CCOC(c1ccccc1)c1ccccc1`: the AC50 is 5.8 µM (active) in [11] and 4.71 µM (active) in assay [14]. The result in assay [12], in assay [13], in [3], in assay [4], in [5] and in assay [6] was inactive. For the same compound, the result in assay [8] was inactive.

As to `Cc1ccc(C)c(S(=O)(=O)O)c1`, the AC50 in [9] is 0.194 µM (active).

In the case of `CCCCc1oc2ccccc2c1C(=O)c1cc(I)c(OCCN(CC)CC)c(I)c1`, the AC50 in assay [1] was 5.22 µM (active); in assay [10], 10.9 µM (active); in assay [11], 1.81 µM (active); in assay [14], 9.85 µM (active). The compound was classed as inactive in [3], in [4] and in [15].

With `CC(C)c1c(C(=O)Nc2ccccc2)c(-c2ccccc2)c(-c2ccc(F)cc2)n1CC[C@@H](O)C[C@@H](O)CC(=O)O`, the AC50 in assay [1] is 11.2 µM (active); in assay [10], 0.729 µM (active).

Consider `C=CC(C)(CCC=C(C)C)OC(C)=O` (configuration not stated), for which the outcome in [11] and in [3] was inactive. For the same compound, the concentration at half-maximal activity (AC50) in assay [16] was 17.1 µM (active).

`COc1cc(OC)nc(NC(=O)NS(=O)(=O)Nc2ccccc2C(=O)N(C)C)n1`: the outcome in assay [10] was inactive.

For `NC(=NCCCCCCN=C(N)/N=C(\N)Nc1ccc(Cl)cc1)/N=C(\N)Nc1ccc(Cl)cc1`, the results for the AC50 in assay [1], in [11] and in assay [5] were 10.3 µM (active), 8.58 µM (active) and 9.58 µM (active), respectively. In addition, the compound was classed as inactive in assay [16], in [3] and in [6].

Turning to `CCc1ccccc1O`, the result in assay [9], in assay [16], in assay [3], in assay [4], in assay [8] and in assay [15] was inactive.

For `c1cnc2c(c1)ccc1cccnc12`, the compound was classed as inactive in assay [10] and in assay [15].

For the compound `CCCCC(CC)C(=O)OCCOCCOCCOCCOC(=O)C(CC)CCCC` (configuration not stated), the AC50 in [1] is 15.8 µM (active).

Take `CCCCCCCCCCCC`: the figures for the half-maximal activity concentration (AC50) in assay [10] and in [17] were 5.18 µM (active) and 3.51 µM (active), respectively.

As for `Cc1ccc(S(=O)(=O)O)cc1`, in [9], the AC50 is 0.167 µM (active).

Regarding `CCCCCC(C)OC(=O)COc1ccc(Cl)c2cccnc12` (configuration not stated), in assay [1], the AC50 was 4.96 µM (active). Moreover, the result in assay [16] and in assay [3] was inactive.

Regarding `CCCCCCCC(OC)OC`, the result in assay [10] was inactive.
